Laboratory results as given in paper PMC7862700, “An all-to-all approach to the identification of sequence-specific readers for epigenetic DNA modifications on cytosine”.

How the values were obtained:
Assay in all cases: DAPPL (digital affinity profiling via proximity ligation, sequencing); 10 mM Tris-HCl pH 7.5, 50 mM NaCl, 1 mM DTT, 4% glycerol, room temperature, 30 min; GST-TFs on glutathione beads, 16-mer random dsDNA library, 0.1% formaldehyde crosslink after washing; high values mean tight binding
FLI1 = target: T1, FLI1 (Homo sapiens, UniProt Q01543 1-452); details: protein: recombinant; tags: N-terminal GST; dsDNA, one strand shown
T1 sequence: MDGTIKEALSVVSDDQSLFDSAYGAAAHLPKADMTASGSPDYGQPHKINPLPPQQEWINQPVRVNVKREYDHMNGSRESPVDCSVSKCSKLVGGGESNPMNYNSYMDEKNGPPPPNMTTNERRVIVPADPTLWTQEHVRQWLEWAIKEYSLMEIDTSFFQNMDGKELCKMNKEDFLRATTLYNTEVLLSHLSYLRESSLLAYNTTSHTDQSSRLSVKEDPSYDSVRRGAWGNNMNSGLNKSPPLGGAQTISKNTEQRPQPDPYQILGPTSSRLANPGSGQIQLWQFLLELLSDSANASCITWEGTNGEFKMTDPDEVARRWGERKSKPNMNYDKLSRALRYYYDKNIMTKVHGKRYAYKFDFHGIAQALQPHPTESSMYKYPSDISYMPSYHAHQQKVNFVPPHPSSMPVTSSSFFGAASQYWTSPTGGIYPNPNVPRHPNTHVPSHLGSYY
How it was run: (§1)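 Human transcription factors fused to GST were expressed in yeast, captured on glutathione beads, given DNA barcodes and pooled with a GST-only negative control. Pools were incubated with 200 nmole of a 16-mer random double-stranded DNA library in Tris/NaCl/DTT/glycerol buffer at room temperature for 30 min. They were then washed, crosslinked with 0.1% formaldehyde, proximity-ligated (BsaI/T4 ligase, 1 h, 37 °C), PCR-amplified and sequenced on an Illumina NextSeq500. Binding signal is each 6-mer's read frequency for a factor divided by its frequency for the GST control.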

ELK1 = target: T2, ELK1 (Homo sapiens, UniProt P19419 1-428); details: protein: recombinant; tags: N-terminal GST; dsDNA, one strand shown
T2 sequence: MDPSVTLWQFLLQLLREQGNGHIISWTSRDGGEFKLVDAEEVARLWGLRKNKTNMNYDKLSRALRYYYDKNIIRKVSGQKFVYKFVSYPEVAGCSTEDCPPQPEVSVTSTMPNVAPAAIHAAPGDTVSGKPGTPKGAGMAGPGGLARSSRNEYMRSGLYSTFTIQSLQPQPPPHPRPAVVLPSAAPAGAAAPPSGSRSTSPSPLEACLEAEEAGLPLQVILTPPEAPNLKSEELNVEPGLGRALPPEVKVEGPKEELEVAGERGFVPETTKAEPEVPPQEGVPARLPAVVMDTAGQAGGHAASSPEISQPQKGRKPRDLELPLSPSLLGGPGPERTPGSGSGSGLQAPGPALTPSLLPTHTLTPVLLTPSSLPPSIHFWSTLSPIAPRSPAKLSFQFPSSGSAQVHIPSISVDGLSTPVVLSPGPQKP
How it was run: as §1

GABPA = target: T3, GABPA (Homo sapiens, UniProt Q06546 1-454); details: protein: recombinant; tags: N-terminal GST; dsDNA, one strand shown
T3 sequence: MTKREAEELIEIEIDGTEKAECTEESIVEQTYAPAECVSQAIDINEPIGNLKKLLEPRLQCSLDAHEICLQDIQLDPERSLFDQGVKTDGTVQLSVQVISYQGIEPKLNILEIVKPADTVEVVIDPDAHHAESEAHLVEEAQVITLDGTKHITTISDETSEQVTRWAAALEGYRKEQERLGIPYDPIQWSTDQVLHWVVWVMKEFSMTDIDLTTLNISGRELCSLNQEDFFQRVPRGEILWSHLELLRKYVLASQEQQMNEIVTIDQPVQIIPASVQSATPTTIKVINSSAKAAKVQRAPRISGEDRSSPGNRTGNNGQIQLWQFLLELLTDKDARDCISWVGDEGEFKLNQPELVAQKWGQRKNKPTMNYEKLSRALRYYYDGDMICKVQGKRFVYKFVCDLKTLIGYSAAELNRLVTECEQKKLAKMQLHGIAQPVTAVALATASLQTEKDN
How it was run: as §1

ERG = target: T4, ERG (Homo sapiens, UniProt P11308 1-479); details: protein: recombinant; tags: N-terminal GST; dsDNA, one strand shown
T4 sequence: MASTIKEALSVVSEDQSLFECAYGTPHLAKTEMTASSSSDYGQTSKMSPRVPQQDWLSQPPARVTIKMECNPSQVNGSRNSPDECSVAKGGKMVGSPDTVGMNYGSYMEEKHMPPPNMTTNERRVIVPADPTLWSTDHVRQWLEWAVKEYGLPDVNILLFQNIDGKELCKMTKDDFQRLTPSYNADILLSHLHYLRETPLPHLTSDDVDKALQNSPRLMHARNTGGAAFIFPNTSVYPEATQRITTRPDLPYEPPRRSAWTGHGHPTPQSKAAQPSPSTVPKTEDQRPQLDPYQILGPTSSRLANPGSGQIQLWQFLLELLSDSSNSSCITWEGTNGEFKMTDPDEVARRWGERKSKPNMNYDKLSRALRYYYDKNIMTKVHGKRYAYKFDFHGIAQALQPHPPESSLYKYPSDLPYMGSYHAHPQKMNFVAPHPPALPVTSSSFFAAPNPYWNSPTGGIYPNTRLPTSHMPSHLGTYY
How it was run: as §1

ELF1 = ELF1 (Homo sapiens, UniProt P32519 1-619); details: protein: recombinant; tags: N-terminal GST; dsDNA, one strand shown
How it was run: as §1

EHF = target: T5, EHF (Homo sapiens, UniProt Q9NZC4 1-300); details: protein: recombinant; tags: N-terminal GST; dsDNA, one strand shown
T5 sequence: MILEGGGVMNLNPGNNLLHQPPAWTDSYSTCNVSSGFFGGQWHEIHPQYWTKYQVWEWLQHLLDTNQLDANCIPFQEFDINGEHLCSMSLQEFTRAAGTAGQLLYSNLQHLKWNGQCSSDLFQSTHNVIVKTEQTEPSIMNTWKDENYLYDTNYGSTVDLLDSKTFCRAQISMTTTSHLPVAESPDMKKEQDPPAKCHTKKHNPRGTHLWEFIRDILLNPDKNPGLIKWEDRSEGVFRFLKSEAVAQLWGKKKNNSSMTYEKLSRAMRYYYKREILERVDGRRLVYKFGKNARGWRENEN
How it was run: as §1

SPI1 = SPI1 (Homo sapiens, UniProt P17947 1-270); details: protein: recombinant; tags: N-terminal GST; dsDNA, one strand shown
How it was run: as §1

SPIB = SPIB (Homo sapiens, UniProt Q01892 1-262); details: protein: recombinant; tags: N-terminal GST; dsDNA, one strand shown
How it was run: as §1

ELK3 = target: T6, ELK3 (Homo sapiens, UniProt P41970 1-407); details: protein: recombinant; tags: N-terminal GST; dsDNA, one strand shown
T6 sequence: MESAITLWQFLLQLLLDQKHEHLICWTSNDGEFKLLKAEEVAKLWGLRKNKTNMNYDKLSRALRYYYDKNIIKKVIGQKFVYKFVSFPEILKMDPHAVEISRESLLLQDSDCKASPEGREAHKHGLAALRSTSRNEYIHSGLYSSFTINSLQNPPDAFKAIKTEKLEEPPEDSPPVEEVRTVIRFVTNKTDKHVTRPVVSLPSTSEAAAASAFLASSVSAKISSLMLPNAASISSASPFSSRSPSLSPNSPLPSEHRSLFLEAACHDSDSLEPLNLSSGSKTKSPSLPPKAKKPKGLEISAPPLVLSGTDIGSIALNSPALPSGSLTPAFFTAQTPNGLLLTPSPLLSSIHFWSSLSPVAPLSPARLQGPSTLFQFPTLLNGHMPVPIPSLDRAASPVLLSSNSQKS
How it was run: as §1

FEV = target: T7, FEV (Homo sapiens, UniProt Q99581 1-238); details: protein: recombinant; tags: N-terminal GST; dsDNA, one strand shown
T7 sequence: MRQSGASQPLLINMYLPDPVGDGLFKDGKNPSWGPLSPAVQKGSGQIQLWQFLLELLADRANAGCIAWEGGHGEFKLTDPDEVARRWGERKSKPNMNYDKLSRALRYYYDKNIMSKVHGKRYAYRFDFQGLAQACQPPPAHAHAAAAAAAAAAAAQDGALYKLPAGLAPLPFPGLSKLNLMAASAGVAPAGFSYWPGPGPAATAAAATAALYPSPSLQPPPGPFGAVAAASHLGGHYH
How it was run: as §1

ETV5 = ETV5 (Homo sapiens, UniProt P41161 1-510); details: protein: recombinant; tags: N-terminal GST; dsDNA, one strand shown
How it was run: as §1

HSF1 = HSF1 (Homo sapiens, UniProt Q00613 1-529); details: protein: recombinant; tags: N-terminal GST; chain copies: 3; dsDNA, one strand shown
How it was run: as §1

SPIC = target: T8, SPIC (Homo sapiens, UniProt Q8N5J4 1-248); details: protein: recombinant; tags: N-terminal GST; dsDNA, one strand shown
T8 sequence: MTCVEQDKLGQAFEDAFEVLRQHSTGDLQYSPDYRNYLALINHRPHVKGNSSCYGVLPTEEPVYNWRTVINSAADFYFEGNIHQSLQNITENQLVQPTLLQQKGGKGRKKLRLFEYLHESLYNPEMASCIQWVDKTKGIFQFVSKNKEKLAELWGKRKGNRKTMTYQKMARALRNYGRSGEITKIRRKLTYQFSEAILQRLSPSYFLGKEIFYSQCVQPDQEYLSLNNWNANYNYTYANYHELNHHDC
How it was run: as §1

ELF4 = ELF4 (Homo sapiens, UniProt Q99607 1-663); details: protein: recombinant; tags: N-terminal GST; dsDNA, one strand shown
How it was run: as §1

ELK4 = target: T9, ELK4 (Homo sapiens, UniProt P28324-2 1-405); details: protein: recombinant; tags: N-terminal GST; dsDNA, one strand shown
T9 sequence: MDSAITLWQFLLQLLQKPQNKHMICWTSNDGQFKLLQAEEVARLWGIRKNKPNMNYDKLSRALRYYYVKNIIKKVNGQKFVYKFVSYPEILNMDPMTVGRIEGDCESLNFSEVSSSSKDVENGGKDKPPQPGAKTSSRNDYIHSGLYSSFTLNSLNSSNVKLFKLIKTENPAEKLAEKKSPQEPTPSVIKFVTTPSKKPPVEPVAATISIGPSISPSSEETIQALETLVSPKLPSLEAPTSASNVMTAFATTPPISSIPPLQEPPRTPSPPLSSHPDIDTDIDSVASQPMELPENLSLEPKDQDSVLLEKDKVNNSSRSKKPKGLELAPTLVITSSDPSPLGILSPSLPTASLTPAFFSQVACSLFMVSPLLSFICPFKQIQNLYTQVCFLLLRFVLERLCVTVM
How it was run: as §1

ETV2 = target: T10, ETV2 (Homo sapiens, UniProt O00321 1-342); details: protein: recombinant; tags: N-terminal GST; dsDNA, one strand shown
T10 sequence: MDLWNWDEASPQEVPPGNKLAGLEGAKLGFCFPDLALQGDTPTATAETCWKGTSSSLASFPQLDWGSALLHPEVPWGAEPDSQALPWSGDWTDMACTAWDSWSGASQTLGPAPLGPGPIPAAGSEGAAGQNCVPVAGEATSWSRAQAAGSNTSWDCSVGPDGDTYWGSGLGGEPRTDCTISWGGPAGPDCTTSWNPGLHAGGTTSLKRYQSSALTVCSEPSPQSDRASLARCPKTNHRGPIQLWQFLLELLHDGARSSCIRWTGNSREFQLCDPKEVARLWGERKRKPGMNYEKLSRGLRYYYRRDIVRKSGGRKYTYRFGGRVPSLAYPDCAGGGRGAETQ
How it was run: as §1

ELF3 = target: T11, ELF3 (Homo sapiens, UniProt P78545 1-371); details: protein: recombinant; tags: N-terminal GST; dsDNA, one strand shown
T11 sequence: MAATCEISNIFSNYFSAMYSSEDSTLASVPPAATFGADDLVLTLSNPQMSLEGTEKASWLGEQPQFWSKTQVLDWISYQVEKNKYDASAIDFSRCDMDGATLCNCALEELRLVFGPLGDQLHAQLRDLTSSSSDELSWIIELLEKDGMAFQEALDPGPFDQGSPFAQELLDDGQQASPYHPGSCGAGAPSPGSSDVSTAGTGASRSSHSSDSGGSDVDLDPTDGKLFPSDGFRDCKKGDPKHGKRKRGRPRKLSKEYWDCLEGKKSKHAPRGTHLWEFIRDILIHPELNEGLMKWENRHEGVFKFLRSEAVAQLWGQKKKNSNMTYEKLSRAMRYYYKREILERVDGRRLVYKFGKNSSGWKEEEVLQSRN
How it was run: as §1

CRX = CRX (Homo sapiens, UniProt O43186 1-299); details: protein: recombinant; tags: N-terminal GST; dsDNA, one strand shown
How it was run: as §1

ETV1 = ETV1 (Homo sapiens, UniProt P50549 1-477); details: protein: recombinant; tags: N-terminal GST; dsDNA, one strand shown
How it was run: as §1

CRX, sequence (O43186 whole entry): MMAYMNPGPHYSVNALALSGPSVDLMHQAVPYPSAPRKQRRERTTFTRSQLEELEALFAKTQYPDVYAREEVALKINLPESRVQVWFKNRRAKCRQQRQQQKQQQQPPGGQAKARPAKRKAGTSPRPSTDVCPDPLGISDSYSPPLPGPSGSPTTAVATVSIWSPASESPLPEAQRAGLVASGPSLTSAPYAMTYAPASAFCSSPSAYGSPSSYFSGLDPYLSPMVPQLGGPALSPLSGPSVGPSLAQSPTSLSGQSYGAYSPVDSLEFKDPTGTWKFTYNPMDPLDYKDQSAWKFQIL
ETV5, sequence (P41161 whole entry): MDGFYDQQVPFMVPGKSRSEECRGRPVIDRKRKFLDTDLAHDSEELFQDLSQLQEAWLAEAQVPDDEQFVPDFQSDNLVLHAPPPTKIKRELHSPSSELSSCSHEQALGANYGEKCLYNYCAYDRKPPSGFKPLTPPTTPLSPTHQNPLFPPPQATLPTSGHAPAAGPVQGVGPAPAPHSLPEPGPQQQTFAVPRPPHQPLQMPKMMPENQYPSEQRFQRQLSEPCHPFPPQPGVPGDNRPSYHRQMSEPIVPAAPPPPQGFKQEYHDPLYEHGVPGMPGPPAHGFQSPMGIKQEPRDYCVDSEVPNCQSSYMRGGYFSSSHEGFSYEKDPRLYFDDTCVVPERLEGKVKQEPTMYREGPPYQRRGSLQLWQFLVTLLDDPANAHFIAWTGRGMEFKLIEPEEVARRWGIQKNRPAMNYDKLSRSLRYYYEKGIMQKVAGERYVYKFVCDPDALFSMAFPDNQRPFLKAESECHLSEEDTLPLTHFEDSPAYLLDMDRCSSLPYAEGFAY
ELF1, sequence (P32519 whole entry): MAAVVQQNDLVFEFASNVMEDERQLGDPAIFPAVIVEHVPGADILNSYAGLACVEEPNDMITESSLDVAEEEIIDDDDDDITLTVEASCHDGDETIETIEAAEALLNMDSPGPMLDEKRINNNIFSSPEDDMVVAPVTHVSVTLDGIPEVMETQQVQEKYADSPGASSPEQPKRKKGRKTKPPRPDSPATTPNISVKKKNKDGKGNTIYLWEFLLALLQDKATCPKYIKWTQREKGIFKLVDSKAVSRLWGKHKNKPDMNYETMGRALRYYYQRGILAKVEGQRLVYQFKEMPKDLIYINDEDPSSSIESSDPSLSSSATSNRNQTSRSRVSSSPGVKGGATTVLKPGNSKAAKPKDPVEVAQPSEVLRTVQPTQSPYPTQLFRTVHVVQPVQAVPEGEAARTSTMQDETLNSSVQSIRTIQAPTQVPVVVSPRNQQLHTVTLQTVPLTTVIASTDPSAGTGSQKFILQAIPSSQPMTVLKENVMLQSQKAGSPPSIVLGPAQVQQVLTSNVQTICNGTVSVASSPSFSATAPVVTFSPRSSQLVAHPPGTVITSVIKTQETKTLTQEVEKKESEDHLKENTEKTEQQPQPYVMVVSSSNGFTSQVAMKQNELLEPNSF
ETV1, sequence (P50549 whole entry): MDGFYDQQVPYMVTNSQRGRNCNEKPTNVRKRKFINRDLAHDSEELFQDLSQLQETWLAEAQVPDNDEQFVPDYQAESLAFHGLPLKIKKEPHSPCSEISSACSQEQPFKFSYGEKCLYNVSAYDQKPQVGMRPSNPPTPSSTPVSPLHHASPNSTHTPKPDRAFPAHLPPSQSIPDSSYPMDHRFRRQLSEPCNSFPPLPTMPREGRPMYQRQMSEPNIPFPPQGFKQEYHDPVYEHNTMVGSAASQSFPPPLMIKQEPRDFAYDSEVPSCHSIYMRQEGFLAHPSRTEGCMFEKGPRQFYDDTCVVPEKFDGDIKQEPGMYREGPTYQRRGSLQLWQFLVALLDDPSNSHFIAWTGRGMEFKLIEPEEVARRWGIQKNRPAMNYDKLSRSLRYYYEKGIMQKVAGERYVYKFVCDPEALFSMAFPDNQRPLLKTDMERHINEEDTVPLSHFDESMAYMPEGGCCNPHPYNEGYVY
HSF1, sequence (Q00613 whole entry): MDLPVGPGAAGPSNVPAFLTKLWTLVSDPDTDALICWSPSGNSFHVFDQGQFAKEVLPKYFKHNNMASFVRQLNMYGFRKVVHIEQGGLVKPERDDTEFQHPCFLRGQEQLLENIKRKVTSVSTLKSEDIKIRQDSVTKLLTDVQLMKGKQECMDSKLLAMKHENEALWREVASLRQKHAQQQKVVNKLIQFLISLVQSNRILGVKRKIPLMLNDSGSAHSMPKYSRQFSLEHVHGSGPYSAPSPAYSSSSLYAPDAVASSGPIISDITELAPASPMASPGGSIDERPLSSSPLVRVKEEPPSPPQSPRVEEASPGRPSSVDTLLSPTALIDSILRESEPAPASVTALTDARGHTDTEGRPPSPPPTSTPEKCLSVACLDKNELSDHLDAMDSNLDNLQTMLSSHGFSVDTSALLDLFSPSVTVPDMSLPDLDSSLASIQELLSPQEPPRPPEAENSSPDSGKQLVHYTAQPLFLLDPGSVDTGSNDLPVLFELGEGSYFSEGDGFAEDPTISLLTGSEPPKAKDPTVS
SPIB, sequence (Q01892 whole entry): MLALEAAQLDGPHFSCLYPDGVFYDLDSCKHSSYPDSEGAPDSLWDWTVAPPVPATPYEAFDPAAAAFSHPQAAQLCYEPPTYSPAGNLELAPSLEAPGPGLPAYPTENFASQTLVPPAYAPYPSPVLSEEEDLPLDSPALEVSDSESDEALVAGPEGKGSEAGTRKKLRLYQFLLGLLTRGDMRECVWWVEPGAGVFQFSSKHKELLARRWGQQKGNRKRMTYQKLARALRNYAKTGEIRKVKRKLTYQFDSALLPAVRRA
ELF4, sequence (Q99607 whole entry): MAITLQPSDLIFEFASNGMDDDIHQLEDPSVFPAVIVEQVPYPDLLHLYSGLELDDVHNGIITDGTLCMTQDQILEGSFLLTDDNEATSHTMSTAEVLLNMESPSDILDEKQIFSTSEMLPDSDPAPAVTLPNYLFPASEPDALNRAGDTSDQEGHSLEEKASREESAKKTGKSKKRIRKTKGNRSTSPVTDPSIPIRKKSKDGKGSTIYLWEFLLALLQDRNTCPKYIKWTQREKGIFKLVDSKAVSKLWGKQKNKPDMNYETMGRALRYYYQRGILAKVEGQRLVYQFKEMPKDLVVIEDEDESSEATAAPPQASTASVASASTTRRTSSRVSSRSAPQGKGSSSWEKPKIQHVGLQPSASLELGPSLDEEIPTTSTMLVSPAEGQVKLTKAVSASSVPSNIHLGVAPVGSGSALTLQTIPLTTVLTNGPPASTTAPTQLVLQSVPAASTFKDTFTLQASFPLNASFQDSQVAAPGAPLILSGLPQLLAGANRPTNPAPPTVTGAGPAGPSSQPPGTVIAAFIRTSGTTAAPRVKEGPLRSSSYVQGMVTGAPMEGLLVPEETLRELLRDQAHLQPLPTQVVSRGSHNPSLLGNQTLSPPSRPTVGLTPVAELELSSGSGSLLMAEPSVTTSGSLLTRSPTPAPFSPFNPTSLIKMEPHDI

TCTCTC
binding signal (FLI1): 1.37 fold enrichment (6-mer frequency, TF over GST control) | binding signal (ELK1): 1.27 fold enrichment (6-mer frequency, TF over GST control) | binding signal (GABPA): 1.36 fold enrichment (6-mer frequency, TF over GST control) | binding signal (ERG): 1.22 fold enrichment (6-mer frequency, TF over GST control) | binding signal (ELF1): 1.35 fold enrichment (6-mer frequency, TF over GST control) | binding signal (EHF): 1.36 fold enrichment (6-mer frequency, TF over GST control) | binding signal (SPI1): 1.39 fold enrichment (6-mer frequency, TF over GST control) | binding signal (SPIB): 1.31 fold enrichment (6-mer frequency, TF over GST control) | binding signal (ELK3): 1.36 fold enrichment (6-mer frequency, TF over GST control) | binding signal (FEV): 1.21 fold enrichment (6-mer frequency, TF over GST control) | binding signal (ETV5): 1.27 fold enrichment (6-mer frequency, TF over GST control) | binding signal (HSF1): 1.59 fold enrichment (6-mer frequency, TF over GST control) | binding signal (SPIC): 1.36 fold enrichment (6-mer frequency, TF over GST control) | binding signal (ELF4): 1.44 fold enrichment (6-mer frequency, TF over GST control) | binding signal (ELK4): 1.38 fold enrichment (6-mer frequency, TF over GST control) | binding signal (ETV2): 1.34 fold enrichment (6-mer frequency, TF over GST control) | binding signal (ELF3): 1.39 fold enrichment (6-mer frequency, TF over GST control) | binding signal (CRX): 1.35 fold enrichment (6-mer frequency, TF over GST control) | binding signal (ETV1): 1.3 fold enrichment (6-mer frequency, TF over GST control)
